According to PubChem BioAssay AID1159580 (chemical genetic matrix, 2015):
Values joined by “and” are separate entries in the source; they are usually repeats but may differ in a detail not shown here. Identical values can stand only once. The campaign covered roughly 5,500 compounds. About 2,000 (36%) were called active. About 18% were inconclusive and are not listed. Cut-off read from the data, not from the text of the source: active = normalized growth mostly below about 0.91 (no sharp cut-off); inconclusive = no clear call, values can overlap the other calls; inactive = mostly above about 0.92. The list shows a part of the results.

Assay: chemical genetic growth profiling, strain panel (AID 1159580);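 note: tested at 20 µM; growth read once vehicle control cultures reached saturation at 30 °C; 1 = growth at the plate median or of vehicle wells; lower values mean less growth of the strain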
Conditions: S. cerevisiae deletion strains, growth OD

Measured: normalized growth

NCC[C@@H](O)C(=O)N[C@@H]1C[C@H](N)[C@@H](O[C@H]2O[C@H](CN)[C@@H](O)[C@H](O)[C@H]2O)[C@H](O)[C@H]1O[C@H]1O[C@H](CO)[C@@H](O)[C@H](N)C1O (stereo partly specified)
inactive: locus YAL013W, strain DEP1, stronger effect = lower value 0.974 | locus YAL021C, strain ccr4, stronger effect = lower value 1.02 | locus YAL026C, strain drs2, stronger effect = lower value 1.02 | locus YAL030W, strain snc1, stronger effect = lower value 1.04 | locus YBL061C, strain skt5, stronger effect = lower value 1.03 | locus YBR009C, strain hhf1, stronger effect = lower value 1.03 | locus YBR021W, strain FUR4, stronger effect = lower value 0.96 | locus YBR023C, strain chs3, stronger effect = lower value 1.04 | locus YBR171W, strain sec66, stronger effect = lower value 1.04 | locus YBR229C, strain ROT2, stronger effect = lower value 0.999 | locus YBR231C, strain swc5, stronger effect = lower value 1.04 | locus YBR279W, strain paf1, stronger effect = lower value 1.03 | locus YCL011C, strain gbp2, stronger effect = lower value 1.03 | locus YCL016C, strain dcc1, stronger effect = lower value 1.04 | locus YCL029C, strain bik1, stronger effect = lower value 1.02 | locus YCL061C, strain MRC1, stronger effect = lower value 1.02 | locus YCL069W, strain vba3, stronger effect = lower value 1.04 | locus YCR088W, strain abp1, stronger effect = lower value 1.03 | locus YDL005C, strain med2, stronger effect = lower value 1.04 | locus YDL035C, strain GPR1, stronger effect = lower value 0.986 | locus YDL040C, strain nat1, stronger effect = lower value 1.04 | locus YDL074C, strain BRE1, stronger effect = lower value 0.983 | locus YDL101C, strain DUN1, stronger effect = lower value 0.999 | locus YDL185W, strain tfp1, stronger effect = lower value 1.02 | locus YDL192W, strain arf1, stronger effect = lower value 1.01 | locus YDR001C, strain nth1, stronger effect = lower value 1.02 | locus YDR069C, strain doa4, stronger effect = lower value 1.03 | locus YDR101C, strain arx1, stronger effect = lower value 0.998 | locus YDR137W, strain rgp1, stronger effect = lower value 1.04 | locus YDR159W, strain sac3, stronger effect = lower value 1.05 | locus YDR162C, strain NBP2, stronger effect = lower value 1.01 | locus YDR195W, strain ref2 1.08 | locus YDR297W, strain sur2, stronger effect = lower value 1.03 | locus YDR318W, strain mcm21, stronger effect = lower value 1.01 | locus YDR334W, strain swr1, stronger effect = lower value 1.01 | locus YDR335W, strain msn5, stronger effect = lower value 1.04 | locus YDR388W, stronger effect = lower value 1.01 | locus YDR392W, strain spt3, stronger effect = lower value 1.06 | locus YDR502C, strain sam2, stronger effect = lower value 1.01 | locus YEL003W, strain gim4, stronger effect = lower value 1.03 | locus YEL037C, strain rad23, stronger effect = lower value 1.03 | locus YEL061C, strain CIN8 (second series), stronger effect = lower value 1.04 | locus YEL061C, strain CIN8, stronger effect = lower value 1 | locus YER015W, strain faa2, stronger effect = lower value 1.03 | locus YER016W, strain bim1, stronger effect = lower value 1 | locus YER110C, stronger effect = lower value 1.03 | locus YER111C, strain swi4, stronger effect = lower value 1.03 | locus YER155C, strain BEM2 (second series), stronger effect = lower value 1.02 | locus YER155C, strain BEM2, stronger effect = lower value 1.01 | locus YER167W, strain BCK2, stronger effect = lower value 0.986 | locus YFR010W, strain ubp6, stronger effect = lower value 1.05 | locus YGL078C, strain dbp3, stronger effect = lower value 1 | locus YGL086W, strain mad1, stronger effect = lower value 1 | locus YGL167C, strain pmr1, stronger effect = lower value 1.03 | locus YGL173C, strain kem1, stronger effect = lower value 1.04 | locus YGL227W, strain vid30, stronger effect = lower value 1.05 | locus YGL240W, strain doc1, stronger effect = lower value 1.01 | locus YGL248W, strain PDE1, stronger effect = lower value 0.999 | locus YGL253W, strain hxk2, stronger effect = lower value 1.02 | locus YGR078C, strain PAC10, stronger effect = lower value 0.997 | locus YGR135W, strain pre9, stronger effect = lower value 0.988 | locus YGR252W, strain gcn5, stronger effect = lower value 0.944 | locus YHR013C, strain ard1, stronger effect = lower value 1.04 | locus YHR027C, strain rpn1, stronger effect = lower value 1.03 | locus YHR030C, strain SLT2, stronger effect = lower value 1.01 and 1.02 | locus YHR079C, strain IRE1 (second series), stronger effect = lower value 1.02 | locus YHR079C, strain IRE1, stronger effect = lower value 1.03 | locus YHR094C, strain hxt1, stronger effect = lower value 1.03 | locus YHR129C, strain ARP1, stronger effect = lower value 1.01 | locus YHR142W, strain chs7, stronger effect = lower value 1.06 | locus YHR200W, strain rpn10, stronger effect = lower value 1.02 | locus YIL066C, strain RNR3, stronger effect = lower value 1 | locus YIL073C, strain SPO22, stronger effect = lower value 1.19 | locus YIL125W, strain kgd1, stronger effect = lower value 1.01 | locus YIR030C, strain dcg1, stronger effect = lower value 1.03 | locus YJL092W, strain hpr5, stronger effect = lower value 1.03 | locus YJL095W, strain BCK1 (second series), stronger effect = lower value 1 | locus YJL095W, strain BCK1, stronger effect = lower value 0.999 and 1.02 | locus YJL115W, strain asf1, stronger effect = lower value 1.04 | locus YJL129C, strain trk1, stronger effect = lower value 1.07 | locus YJL134W, strain LCB3, stronger effect = lower value 1.01 | locus YJL154C, strain vps35, stronger effect = lower value 1.03 | locus YJL164C, strain tpk1, stronger effect = lower value 1.01 | locus YJL166W, strain qcr8, stronger effect = lower value 1.03 | locus YJL168C, strain set2, stronger effect = lower value 1.01 | locus YJL187C, strain SWE1 (second series), stronger effect = lower value 0.999 | locus YJL187C, strain SWE1, stronger effect = lower value 1.03 | locus YJR043C, strain POL32, stronger effect = lower value 0.983 | locus YJR066W, strain TOR1, stronger effect = lower value 0.975 | locus YJR075W, strain HOC1, stronger effect = lower value 0.995 | locus YKL009W, strain mrt4, stronger effect = lower value 1.02 | locus YKL068W, stronger effect = lower value 1.01 | locus YKL085W, strain MDH1 (second series), stronger effect = lower value 1.01 | locus YKL085W, strain MDH1, stronger effect = lower value 1.01 | locus YKL160W, strain elf1, stronger effect = lower value 1.01 | locus YKR001C, strain vps1, stronger effect = lower value 1.01 | locus YKR026C, strain gcn3, stronger effect = lower value 1.07 | locus YKR091W, strain srl3, stronger effect = lower value 1.01 | locus YLL001W, strain dnm1, stronger effect = lower value 1.02 | locus YLL026W, stronger effect = lower value 1.01 | locus YLL041C, strain sdh2, stronger effect = lower value 1.03 | locus YLR027C, strain aat2, stronger effect = lower value 1.02 | locus YLR039C, strain RIC1, stronger effect = lower value 1.04 | locus YLR058C, strain SHM2, stronger effect = lower value 1.01 | locus YLR102C, strain apc9, stronger effect = lower value 1.01 | locus YLR113W, strain HOG1, stronger effect = lower value 1.03 | locus YLR221C, strain rsa3, stronger effect = lower value 1.01 | locus YLR258W, strain gsy2, stronger effect = lower value 1.02 | locus YLR262C, strain YPT6 (second series), stronger effect = lower value 1.03 | locus YLR262C, strain YPT6, stronger effect = lower value 1.04 | locus YLR268W, strain sec22, stronger effect = lower value 1.04 | locus YLR320W, strain mms22, stronger effect = lower value 1.03 | locus YLR330W, strain CHS5, stronger effect = lower value 1.01 | locus YLR342W, strain FKS1 (second series), stronger effect = lower value 0.966 | locus YLR342W, strain FKS1, stronger effect = lower value 1.03 | locus YLR357W, strain rsc2, stronger effect = lower value 1.09 | locus YLR370C, strain arc18, stronger effect = lower value 1.03 | locus YLR371W, strain rom2, stronger effect = lower value 1.01 | locus YLR384C, strain iki3, stronger effect = lower value 1.03 | locus YLR418C, strain cdc73, stronger effect = lower value 1.01 | locus YML016C, strain PPZ1, stronger effect = lower value 1.01 | locus YML032C, strain rad52, stronger effect = lower value 1.01 | locus YML120C, strain ndi1, stronger effect = lower value 1.02 | locus YML124C, strain tub3, stronger effect = lower value 1.01 | locus YMR058W, strain fet3, stronger effect = lower value 1.04 | locus YMR078C, strain ctf18, stronger effect = lower value 1.02 | locus YMR125W, strain sto1, stronger effect = lower value 1.06 | locus YMR129W, stronger effect = lower value 1.03 | locus YMR205C, strain PFK2, stronger effect = lower value 1.05 | locus YMR223W, strain ubp8, stronger effect = lower value 1.01 | locus YMR231W, strain pep5, stronger effect = lower value 1.03 | locus YMR263W, strain SAP30, stronger effect = lower value 1 | locus YMR307W, strain GAS1, stronger effect = lower value 0.921 | locus YNL067W, strain RPL9B, stronger effect = lower value 0.992 | locus YNL071W, strain lat1, stronger effect = lower value 1.02 | locus YNL153C, strain GIM3, stronger effect = lower value 0.996 | locus YNL183C, strain NPR1, stronger effect = lower value 0.952 | locus YNL209W, strain ssb2, stronger effect = lower value 1.02 | locus YNL233W, strain BNI4, stronger effect = lower value 1.02 | locus YNL248C, strain rpa49, stronger effect = lower value 0.984 | locus YNL250W, strain rad50, stronger effect = lower value 1.01 | locus YNL271C, strain bni1, stronger effect = lower value 1.02 | locus YNL298W, strain CLA4, stronger effect = lower value 1.02 | locus YNL307C, strain MCK1, stronger effect = lower value 1.02 | locus YNL322C, strain KRE1 (second series), stronger effect = lower value 1.04 | locus YNL322C, strain KRE1, stronger effect = lower value 1.01 | locus YNR049C, strain mso1, stronger effect = lower value 1.03 | locus YNR052C, strain pop2, stronger effect = lower value 1.02 | locus YOL006C, strain TOP1, stronger effect = lower value 0.932 | locus YOL012C, strain htz1 0.906 | locus YOL147C, strain pex11, stronger effect = lower value 1.02 | locus YOR001W, strain rrp6, stronger effect = lower value 1.05 | locus YOR061W, strain CKA2, stronger effect = lower value 1.01 | locus YOR069W, strain VPS5, stronger effect = lower value 1.01 | locus YOR070C, strain gyp1, stronger effect = lower value 1.03 | locus YOR080W, strain dia2, stronger effect = lower value 1.05 | locus YOR083W, strain WHI5, stronger effect = lower value 1.02 | locus YOR106W, strain vam3, stronger effect = lower value 1.04 | locus YOR136W, strain idh2, stronger effect = lower value 1.02 | locus YOR144C, strain elg1, stronger effect = lower value 1.02 | locus YOR184W, strain ser1, stronger effect = lower value 1.03 | locus YOR231W, strain MKK1, stronger effect = lower value 1 | locus YOR265W, strain rbl2, stronger effect = lower value 1.04 | locus YOR270C, strain vph1, stronger effect = lower value 1.05 | locus YOR290C, strain snf2, stronger effect = lower value 1.04 | locus YOR316C, strain cot1, stronger effect = lower value 1.02 | locus YPL051W, strain arl3, stronger effect = lower value 1.02 | locus YPL078C, strain atp4, stronger effect = lower value 1.03 | locus YPL106C, strain sse1, stronger effect = lower value 1.07 | locus YPL240C, strain hsp82, stronger effect = lower value 1.02 | locus YPL256C, strain CLN2, stronger effect = lower value 1.04 | locus YPR119W, strain clb2, stronger effect = lower value 1.01 | locus YPR141C, strain kar3, stronger effect = lower value 1.01 | locus YPR163C, strain tif3, stronger effect = lower value 1.02 | locus YPR167C, strain met16, stronger effect = lower value 1.02 | strain wtn01, stronger effect = lower value 1.01
